# Measured values: the supplement of paper PMC6555819
# Tests used:
# Test in all cases: PBM binding z-score (relative to random genomic background probes); higher = stronger binding; sequences stand for … in GC…GCGATTGACAGCGTAGAATGAAGG
# [1] = test system: FXR:RXRa (NR concentration 270 nM, RXRa partner concentration 90 nM)
# Outline: (§1)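 On custom Agilent 4×180K arrays, double-stranded probes with 34-nt variable regions carried direct-repeat seeds, single-nucleotide variants, half-site ablations or random human genomic background. Ligand-free nuclear receptor dimers were applied for 1 h, and binding was read with antibodies against each partner (one per run). Binding z-scores come from regression-normalized fluorescence, with the random background probes as reference.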
# [2] = test system: LXRa:RXRa (NR concentration 270 nM, RXRa partner concentration 90 nM)
# Outline: as §1
# [3] = test system: LXRa homodimer (NR concentration 270 nM)
# Outline: as §1
# [4] = test system: LXRb:RXRa (NR concentration 270 nM, RXRa partner concentration 90 nM)
# Outline: as §1
# [5] = test system: LXRb homodimer (NR concentration 270 nM)
# Outline: as §1
# [6] = test system: PPARa:RXRa (NR concentration 270 nM, RXRa partner concentration 90 nM)
# Outline: as §1
# [7] = test system: PPARg:RXRa (NR concentration 180 nM, RXRa partner concentration 90 nM)
# Outline: as §1
# [8] = test system: PPARg:RXRa 270nM:90nM, anti-RXR (NR concentration 270 nM, RXRa partner concentration 90 nM)
# Outline: as §1
# [9] = test system: PPARg:RXRa 30nM:10nM, anti-RXR (NR concentration 30 nM, RXRa partner concentration 10 nM)
# Outline: as §1
# [10] = test system: PPARg:RXRa 90nM:30nM, anti-RXR (NR concentration 90 nM, RXRa partner concentration 30 nM)
# Outline: as §1
# [11] = test system: PPARg:RXRa DBDmut IVT, anti-RXR (DBD mutation: RXRa K156A/R161A, NR concentration 270 nM, RXRa partner concentration 90 nM)
# Outline: as §1
# [12] = test system: PPARg:RXRa IVT, anti-PPARg (NR concentration 270 nM, RXRa partner concentration 90 nM)
# Outline: as §1
# [13] = test system: PPARg DBDmut:RXRa IVT, anti-PPARg (DBD mutation: PPARg1 K132A/R137A, NR concentration 270 nM, RXRa partner concentration 90 nM)
# Outline: as §1
# [14] = test system: PPARg DBDmut IVT, anti-PPARg (DBD mutation: PPARg1 K132A/R137A, NR concentration 270 nM)
# Outline: as §1
# [15] = test system: PPARg homodimer (NR concentration 180 nM)
# Outline: as §1
# [16] = test system: PXR:RXRa (NR concentration 270 nM, RXRa partner concentration 90 nM)
# Outline: as §1
# [17] = test system: PXR homodimer (NR concentration 270 nM)
# Outline: as §1
# [18] = test system: RARa:RXR (NR concentration 270 nM, RXRa partner concentration 90 nM)
# Outline: as §1
# [19] = test system: RARa homodimer (NR concentration 270 nM)
# Outline: as §1
# [20] = test system: RARb:RXRa (NR concentration 270 nM, RXRa partner concentration 90 nM)
# Outline: as §1
Sequence,PBM binding z-score [1],PBM binding z-score [2],PBM binding z-score [3],PBM binding z-score [4],PBM binding z-score [5],PBM binding z-score [6],PBM binding z-score [7],PBM binding z-score [8],PBM binding z-score [9],PBM binding z-score [10],PBM binding z-score [11],PBM binding z-score [12],PBM binding z-score [13],PBM binding z-score [14],PBM binding z-score [15],PBM binding z-score [16],PBM binding z-score [17],PBM binding z-score [18],PBM binding z-score [19],PBM binding z-score [20]
CGTCAAAGTTCAAGGTGACGTAACAGAAAGCAGC,6.62,5.96,2.8,3.49,0.846,4.92,4.71,5.65,2.12,4.45,0.983,2.9,0.379,0.562,2.88,4.44,2.3,3.88,1.52,5.21
CGTCAAAGTTCAACTAAGGTAGCGTAAAGCACGC,6.83,6.17,3.78,4.01,1.98,4.8,4.84,5.37,1.94,4.03,0.387,1.51,-0.0827,0.743,3.4,5.03,4.13,3.8,2.16,5.15
GCTATTAGTTGAAAGGGCTACCGAATGATTCTCG,-0.348,-0.291,-0.117,-0.32,-0.468,0.0178,0.531,1.52,0.317,1.21,0.511,-0.182,-0.304,0.104,0.707,-0.465,-0.174,-0.0219,0.6,0.408
ACGATTAGTTGACTTAGGGCAACCGATACGACGC,-0.0158,-0.0959,0.339,0.0402,-0.172,-0.0149,0.855,-0.28,0.0988,-0.124,-0.586,0.153,0.298,0.246,-0.134,0.199,-0.0112,0.392,0.251,0.703
AGAATGAGGTTCTTAAGATCAGGGAATTGCGGTC,-0.335,-0.575,-0.571,-0.551,-0.54,-0.0387,0.197,-0.0485,-0.306,0.0331,0.324,0.283,0.378,-0.225,-0.0988,-0.118,-0.179,-0.0748,-0.832,0.0675
TCTCGGAGGACATGAAGGTCAGAGCTTTCCAGAG,0.472,1.08,0.0663,1.15,-0.779,1.77,0.175,1.63,2.55,1.8,2.01,0.772,-0.736,-1.67,0.875,1.77,0.899,1.69,0.0257,2.63
CGTCAAAGTTCAAGGTAACGTACCAGAAAGCAGC,6.54,5.59,3.17,3.47,1.03,4.79,4.38,5.05,1.94,4.24,0.681,2.41,0.882,0.599,4.5,4.28,3.52,3.57,2.48,5.12
CCTTACGGGACAAGGTTATAGCACGGGTGGTACG,0.441,0.693,-0.25,0.134,-0.233,1.02,1.08,0.756,0.00492,0.323,-0.648,0.0765,-0.507,-0.996,0.819,0.699,0.148,1.01,0.441,0.996
TAGCCTAGGTCAGATCGGGCCAGGATACGCTATA,1.61,1.02,-0.706,0.308,-0.62,1.68,0.718,0.623,-0.241,-0.042,-0.033,1.22,-0.531,-0.442,-0.135,0.771,-0.663,0.816,-1.26,3
GCTAGTTGGTCAGTAAAAGGGCACACACCGGTCG,0.16,0.257,0.266,0.266,-0.104,0.841,0.709,1.04,0.0544,0.502,0.062,0.821,0.0138,-0.25,1.05,0.368,0.0129,0.889,0.252,1.72
CGAACTAGGGCATCCAGGACAGTGAATACATTGA,0.197,-0.226,-0.3,-0.431,-0.651,2.12,3.28,2.52,0.606,1.5,7.07,6.16,1.33,1.16,0.204,-0.0736,0.524,0.0025,-0.274,1.3
GATACAGGGTCAAGGCCCGAGTACGCGTATTGAT,6.52,4.01,-0.361,3.39,-0.411,5.39,5.65,5.62,2.48,4.12,2.09,3.66,0.597,-0.396,1.27,3.48,0.163,4.6,0.3,4.31
TCTCGGATGACACGAAGGTCAGAGCTTTCCAGAG,2.3,1.55,0.495,1.4,-0.796,2.24,0.758,2.21,2.77,2.56,1.37,0.539,-0.684,-0.814,0.961,1.62,0.0323,2.3,-0.214,2.55
GCAACGAGGGCAAAGTTGATAGCATCTGTCGACG,1.14,1.01,-0.469,0.805,-0.643,3.7,5.92,6.03,4.83,6.51,2.74,3.19,0.065,-0.728,0.234,1.18,-0.438,1.53,-0.122,2.34
